Compound activity (PubChem)
This is a sample that favours compounds with a hit; in the whole collection about 8.7% have one here.
VACV Venus inh = inhibitors of vaccinia virus (Venus reporter); Vaccinia virus Venus reporter expression, fluorescence; Potency, µM (top dose mostly 36.5 µM), without a hit: at the highest dose activity change, negative = inhibition, actives largely listed as inhibitors; 0.46% of 330,000 active; AID 720580; calls by dose curve; tested in A549 cells; also: nearly all actives have a fitted effect of over 30% in size
Pf growth 96h = inhibits malaria parasite growth, 96 h | P. falciparum luciferase reporter growth, 96 h | Potency, µM (top dose mostly 28.7 µM), for inactives: at the top dose activity change, negative = inhibition, actives largely listed as inhibitors | 6.9% of 320,000 active | AID 504834
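Luminescence readout: decreased luciferase signal marks inhibited growth of reporter-expressing P. falciparum in infected red cells (2% hematocrit, 0.05% parasitemia final), exposed to compound two generations (96 h, 37 C, 5% CO2).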
Pf growth 48h = inhibits P. falciparum growth in the first generation, 48 h | AID 504832 | Potency, µM (top dose mostly 28.7 µM), without a hit: at the highest dose activity change, negative = inhibition, most hits filed as inhibitors | P. falciparum luciferase growth in erythrocytes, 48 h | 5.9% of 310,000 active
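A one-generation exposure of luciferase-tagged malaria parasites in RPMI 1640/Albumax erythrocyte culture, 37 C and 5% CO2. Inhibition is inferred from decreased luminescence after adding detection reagent.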
AMA1-RON2 inh = disrupts binding of P. falciparum AMA1 to RON2 | AlphaScreen AMA1-biotinylated RON2 peptide binding | Potency, µM (top dose mostly 58.2 µM), inactives show at the top dose activity change, negative = inhibition, hits mostly inhibitors | 0.2% of 360,000 active;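 also: 0% = vehicle wells and -100% = peptide control; nearly all actives have a fitted effect of over 45% in size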
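AMA1 (3D7) with his tag at 25 nM final met compounds first, then biotinylated RON2 peptide at 25 nM; detection used donor plus acceptor beads, 10 µg/mL apiece, read by AlphaScreen after 30 min at room temperature.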
VACV mCherry inh = inhibitors of vaccinia virus infection (mCherry reporter signal) | Vaccinia virus mCherry reporter infection, fluorescence | Potency, µM (series often up to 36.5 µM), inactives show top-dose activity change, negative = inhibition, most hits filed as inhibitors | 0.63% of 310,000 active | AID 720579; calls by dose curve; tested in A549 cells; also: nearly all actives have a fitted effect of over 35% in size
Numbers without * were called inactive; i = inactive; ? = inconclusive; nt = not tested or not shown; [ ] = dose if it differs, or a comment. Unless noted, calls follow the shape of the dose curve; as a rule, active = well fitted curve in the direction sought with a large enough effect; inconclusive = small, poorly fitted or top-dose-only effect, or another doubt; inactive = no such curve, though single readings can be large; an effect the other way counts as inactive or inconclusive. Unless noted, % is scaled to controls: 0 for no effect and ±100 for the full control effect; potency is read from the fitted curve at half-maximal effect.

SMILES	VACV Venus inh	Pf growth 96h	Pf growth 48h	AMA1-RON2 inh	VACV mCherry inh
CC(C)c1ccc(N2C(=O)CS(=O)(=O)C23C(=O)N(Cc2cccc(F)c2)c2ccccc23)cc1 (stereo not given)	-2%	nt	nt	nt	8%
Cc1ccccc1OCCCn1c(CCNC(=O)C2CCCCC2)nc2ccccc21	-10%[7.34 µM]	nt	nt	nt	-14%[7.34 µM]
CCn1c(Cc2ccccc2)nnc1SCC(=O)c1c(N)n(C2CC2)c(=O)[nH]c1=O	nt	9.3µM*	?	9%	nt
O=C(Nc1nc2ccccc2n1Cc1ccccc1)c1ccco1	-1%	nt	13µM*	-1%	nt
O=C1c2ccccc2C2(c3ccc(Cl)cc3)NCCN12 (stereo not given)	-4%	13µM*	-14%	25%	-1%
COc1ccc2c(c1)OC(C)CN(CCNC(=O)C1CCOC1)C2 (stereo not given)	7%	nt	nt	nt	-4%
Cc1ccc(Nc2nc(N)nc(CN3CCN(C(=O)c4ccco4)CC3)n2)cc1Cl	nt	7.4µM*	?	15%	nt
CCCCN1/C(=C/c2ccc3ccccc3[n+]2CC)Sc2ccccc21	422%	24%	2.9µM*	-6%	-5%
Cc1ccccc1Cn1c(=O)n(Cc2ccc(Cl)cc2)c(=O)c2cccnc21	-13%	nt	nt	nt	-3%
CSc1ncc(CN2CCc3c([nH]c4ccccc34)C2c2cccc(C)n2)cn1 (stereo not given)	nt	?	?	-5%	nt
Clc1cccc(N2CCN(c3ncnc4c3nc3n4CCCCC3)CC2)c1	-21%	nt	nt	nt	?
Cc1cccc(NC(=O)CSc2nc3ccccc3c3nc(CCn4cncc4C)nn23)c1	-9%	nt	nt	nt	-17%
Cc1cccc(Nc2nnc(SCC(=O)c3c(N)n(C4CC4)c(=O)[nH]c3=O)s2)c1	nt	6.6µM*	-18%	16%	nt
COc1ccc2c(c1)CC[C@@H]1[C@@H]2CC[C@]2(C)[C@@H](NCCCCCCN3C(=O)C=CC3=O)CC[C@@H]12	-17%	nt	nt	nt	i
c1ccc(-c2noc(-c3cccnc3NCc3ccco3)n2)cc1	-3%	nt	nt	nt	-9%
CCCN1CC=C2C(C#N)=C(N)C(C#N)(C#N)C(c3cccc(OC)c3OC)C2C1 (stereo not given)	1%	nt	?	12%	i
COC(=O)c1c(C(=O)c2ccc(Br)cc2)n(C)c2ccccc12	-15%	?	13µM*	-7%[11.6 µM]	-15%
CCSC1=C(C#N)C2(CCCCC2)C2=C(CC(C)(C)CC2=O)N1	-9%	?	15%	-4%	-26%
CN1CCN(c2nc(-c3ccccn3)nc3ccccc23)CC1	nt	5.9µM*	nt	4%	nt
CN(C)c1nc(N)nc(Nc2ccccc2C#N)n1	-12%	13µM*	-5%	12%	nt
COc1cccc(N2CCN(C(=O)CN3CCSc4ccc(S(=O)(=O)N(C)C)cc43)CC2)c1	4%	nt	nt	nt	6%
COc1ccc(N2CCN(C(=O)CC3NC4CCCCC4NC3=O)CC2)cc1 (stereo not given)	nt	12µM*	2%	9%	nt
Cc1ccc(C)n1-c1c(C(=O)NCCC(C)C)sc2ncccc12	-20%	nt	nt	nt	-11%
CCc1ccc(Nc2nnc(SC(C)C(=O)NC3CC3)s2)cc1 (stereo not given)	-14%	nt	nt	1%	-2%
COc1ccccc1-c1nc2c3ccccc3nc(=S)n2[nH]1	nt	1.5µM*	4.7µM*	102%	nt
SMILES	VACV Venus inh	Pf growth 96h	Pf growth 48h	AMA1-RON2 inh	VACV mCherry inh
c1cncc(OC2CCN(Cc3ccc4c(c3)CN(Cc3ccc5c(c3)CCO5)CCO4)CC2)c1	-4%	nt	nt	nt	-19%
COc1ccc(OC)c(-n2nnnc2SCC(=O)Nc2ccc(C(=O)N3CCCCC3)cc2)c1	-26%	12µM*	?	6%	-20%
COc1cc(-c2nc3c4ccccc4nc(=S)n3[nH]2)cc(OC)c1OC	-4%	-5%	?	97%	-5%
CN1CCN(CCCN2c3ccccc3Sc3ccc(C(F)(F)F)cc32)CC1	?	9.3µM*	10µM*	?	?
CC(C)(C)c1nc2c(Br)cc(Br)cc2c(=O)o1	-7%	0.37µM*	12%	-13%	-14%
CCOc1ccc(C2c3[nH]c4ccccc4c3CCN2CCCn2cccn2)cc1 (stereo not given)	1%	?	?	?	?
O=C(CCc1nnc2n(CCc3ccccc3)c(=O)c3ccccc3n12)NCCCN1CCCCC1	nt	3.7µM*	-18%	1%	nt
O=C(CCN1CCN(CCO)CC1)N1c2ccccc2Sc2ccc(C(F)(F)F)cc21	-14%	?	?	-2%	-8%
COc1ccc(S(=O)(=O)NC2CC2)cc1Cl	nt	2.3µM*	-23%	-4%	nt
COC(=O)CN(c1ccccc1)S(=O)(=O)c1ccccc1	-5%	22%	nt	4%	-8%
COc1cc(NC(=O)CCS(=O)(=O)c2ccc3c(c2)oc(=O)n3C)cc(OC)c1OC	1%	2.3µM*	-29%	-11%	i
COc1ccc(NS(=O)(=O)c2cc(OCC(N)=O)c(C)cc2Cl)cc1	-26%	2.1µM*	10µM*	-1%[2.32 µM]	-25%
O=C(c1ccc(F)cc1)N1CCN2C(=O)c3ccccc3C12c1ccc(Cl)cc1 (stereo not given)	-14%	5.2µM*	13µM*	-3%	i
CCCOP(=O)(c1ccc(N(C)C)cc1)C(Nc1ccccc1)c1ccc(N(C)C)cc1 (stereo not given)	-6%	8.3µM*	2.6µM*	-15%	i
Nc1c(C(=O)CSc2nnc(COc3ccc(Cl)cc3)o2)c(=O)[nH]c(=O)n1C1CC1	nt	10µM*	?	1%	nt
Cc1ccc(-n2c(=O)c3c4c(sc3n(CC(=O)C(C)(C)C)c2=O)CCCCC4)cc1C	-5%	nt	nt	nt	-4%
COc1ccc(CNS(=O)(=O)c2ccc3c(c2)C(C)(C)C(=O)N3C)cc1OC	-4%	nt	nt	nt	-12%
COc1ccc(CCNC(=O)C(=O)NCC(c2ccc3c(c2)OCO3)N2CCOCC2)cc1OC (stereo not given)	-4%	nt	nt	nt	4%
CC(=O)c1cccc(CN2CCCC(C(=O)Nc3ccc(-c4ccco4)cc3)C2)c1 (stereo not given)	nt	-15%	10µM*	-14%	nt
COc1ccccc1N1CCN(C(=O)CC2NC3CCCCC3NC2=O)CC1 (stereo not given)	nt	64%	41%	nt	nt
NS(=O)(=O)c1ccc(CCNC(=O)/C=C/c2cccc([N+](=O)[O-])c2)cc1	-11%	21%	-5%	1%	-9%
COc1cc2ccccc2cc1C(=O)Nc1sc2c(c1C(N)=O)CCN(C(C)C)C2	nt	5.9µM*	8.3µM*	nt	nt
Cc1onc(-c2ccccc2Cl)c1C(=O)N1CCN=C1SCc1cccnc1	-7%	2.1µM*	5%	13%	-13%
Cc1nn(-c2ccccc2)c(N)c1-c1ccccc1	-16%	240%	92%	-8%	?
CSc1nc(N2CCN(C)CC2)c2ccccc2n1	-7%	15µM*	-10%	11%	-16%
Cc1nn(-c2ccccc2)c(N)c1C(c1ccc(C(C)C)cc1)c1c(C)nn(-c2ccccc2)c1N	-4%	0%	10µM*	1%	i
CN(C)S(=O)(=O)c1cccc(NC(=S)Nc2cccc3cnccc23)c1	-16%	3.7µM*	6.6µM*	10%	?
Cc1ccc(-c2csc3nc(CN(C)Cc4ccccc4)[nH]c(=O)c23)cc1	-15%	4.1µM*	12µM*	-10%	-14%
